Screening results: PubChem, several laboratories
Mtb FBA inh = Mtb fructose-bisphosphate aldolase inhibition; purified M. tuberculosis FBA, fluorescence read-out; inhibition, % at 1 µM; AID 588726; hit rate 2.3% among 360,000
Target sequence (P9WQA3 whole entry, looked up): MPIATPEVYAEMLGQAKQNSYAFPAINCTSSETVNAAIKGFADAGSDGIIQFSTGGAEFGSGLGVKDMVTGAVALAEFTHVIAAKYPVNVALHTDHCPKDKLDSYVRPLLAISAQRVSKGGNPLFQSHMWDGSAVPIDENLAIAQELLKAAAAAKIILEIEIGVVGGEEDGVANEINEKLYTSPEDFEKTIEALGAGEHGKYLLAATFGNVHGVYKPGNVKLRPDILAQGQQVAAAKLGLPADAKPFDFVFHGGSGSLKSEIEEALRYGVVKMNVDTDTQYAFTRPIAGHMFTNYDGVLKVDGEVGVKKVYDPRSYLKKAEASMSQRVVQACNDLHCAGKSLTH
PfHsp40 rescue = compounds rescuing yeast from Plasmodium falciparum HSP40 toxicity. S. cerevisiae expressing PfHsp40, growth rescue, ATP luminescence. growth rescue, % at 12.5 µM. hit rate 0.68% among 340,000; in the data active = growth rescue above about 28%, passing the limit was not always enough;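 also: yeast W303a lacking pdr1 and pdr3 grown in galactose medium; growth measured after three days at 30 °C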
PrP UTR inh = inhibition of PrP 5' UTR reporter expression; cell-based PrP 5' UTR mRNA reporter, plate reader; inhibition, % (test concentration not listed); hit rate 0.35% among 340,000; AID 488862; in the data active = inhibition above about 52%
BJeLR viability = kills HRASV12-expressing BJeLR cells; BJeLR (HRASV12) viability, CellTiter-Glo ATP luminescence, 48 h; hit rate 0.17% among 300,000; inhibition, % (test concentration not listed); in the data active = inhibition above about 50%
GDH-TPI counter-1 = inhibits GDH-TPI coupling enzymes, artifact for Mtb FBA screen | GDH-TPI coupled enzyme counterscreen, NADH absorbance | inhibition, % at 4.8 µM | hit rate 1.2% among 360,000 | AID 588335; in the data active = inhibition above about 30%
PrPC surface inh = inhibitors of human cell surface prion protein PrPC. hit rate 0.43% among 370,000. TR-FRET read-out. P04156. inhibition, % at 13.8 µM; in the data active = inhibition above about 24%
Mtb FBA inh conf = Mtb FBA inhibition, confirmed; shares compounds with Mtb FBA inh; purified M. tuberculosis FBA, fluorescence read-out; inhibition, % at 1 µM; hit rate 78% among 5,600
GDH-TPI counter-2 = counter-screen for M. tuberculosis FBA inhibitors: GDH-TPI coupled enzyme inhibition. shares compounds with Mtb FBA inh. GDH-TPI coupled enzyme counterscreen, fluorescence. inhibition, % at 1 µM. hit rate 81% among 5,600. AID 652141; in the data active = inhibition above about 10%
Of the large screens only hits and unclear results are named; the others gave an inactive call (follow-up assays come after a bar, where shown). Only some compounds are listed: those with a hit (about 4.5% of all), similar ones and a draw of the others. Rule as the data show it, unless noted: active = inhibition above about 27%; inactive = the rest.

O=C(NNC(=O)c1ccc2ccccc2c1)Nc1ccc(F)cc1	none
COc1cc(COc2ccc3c(C)c(CCC(=O)O)c(=O)oc3c2)cc(OC)c1OC	none
O=C(Nc1nc2ccc(SC(F)F)cc2s1)c1ccc(NS(=O)(=O)c2ccc(F)c(F)c2)cc1	Mtb FBA inh 54.8 | Mtb FBA inh conf active | GDH-TPI counter-2 active
NC(=O)[C@@H]1CCCNc2c(F)cc([N+](=O)[O-])cc2C(=O)N[C@@H](CCC(=O)O)C(=O)N[C@@H](CO)C(=O)N1	none
Clc1ccc(/C=C\c2nccc3c2[nH]c2ccccc23)cc1	Mtb FBA inh 54 | Mtb FBA inh conf 55 | GDH-TPI counter-2 41
CC1=CC(c2ccccc2)n2nc(N3C(=O)CCC3=O)nc2N1 (stereo not given)	Mtb FBA inh 104.4 | Mtb FBA inh conf 73.8 | GDH-TPI counter-2 41.4
CCC(C)NC(=O)c1cc(-c2cccs2)nc2ccccc12 (stereo not given)	Mtb FBA inh 94.5 | Mtb FBA inh conf 101.5 | GDH-TPI counter-2 91.8
O=C(NC1CCCCN(Cc2cccc(Cl)c2)C1=O)c1ccc(COc2ccccc2)cc1 (stereo not given)	none (no result: Mtb FBA inh, PfHsp40 rescue, PrP UTR inh, BJeLR viability, GDH-TPI counter-1)
Clc1ccc(/C=C/c2nc3ccccc3[nH]2)cc1	Mtb FBA inh 53, GDH-TPI counter-1 39 | Mtb FBA inh conf active | GDH-TPI counter-2 124
Cc1ccc(-c2ccc(C(=O)NCc3ccccc3)o2)c2ccccc12	Mtb FBA inh 61 | Mtb FBA inh conf 120 | GDH-TPI counter-2 74
COc1ccc(-c2cn3cc(Cl)ccc3n2)cc1OC	Mtb FBA inh 57.2 | Mtb FBA inh conf 71.9 | GDH-TPI counter-2 46.5
CC1CCCN(Cc2c(O)ccc3c(=O)c(-c4nc5ccccc5s4)c(N)oc23)C1 (stereo not given)	Mtb FBA inh 32.7, GDH-TPI counter-1 38.7 | Mtb FBA inh conf 136.1 | GDH-TPI counter-2 83.9
Cn1c(SCC(=O)NCc2cccs2)nnc1-c1ccc(O)cc1	none
CCC1CC2(C)NC(=O)c3c(sc4c3CC(C)(C)OC4)N2C1=O (stereo not given)	Mtb FBA inh 39.1 | Mtb FBA inh conf 175.4 | GDH-TPI counter-2 111.8
COc1ccccc1CNC(=O)NCCCN1CCN(c2ccc(F)cc2)CC1	none (no result: Mtb FBA inh, PfHsp40 rescue, PrP UTR inh, BJeLR viability, GDH-TPI counter-1)
O=S(=O)(Nc1cccc2ccccc12)N1CCCC1	Mtb FBA inh 27.6 | Mtb FBA inh conf 71.7 | GDH-TPI counter-2 58.9
CCOC(=O)Cn1cc(CN2C(C(=O)OC)CN(Cc3ccc(F)cc3)CCS2(=O)=O)nn1 (stereo not given)	none (no result: Mtb FBA inh, PfHsp40 rescue, PrP UTR inh, BJeLR viability, GDH-TPI counter-1)
CCCCCN1CCCCC(NC(=O)c2ccc(C)cc2)C1=O (stereo not given)	none (no result: Mtb FBA inh, PfHsp40 rescue, PrP UTR inh, BJeLR viability, GDH-TPI counter-1)
CC/C(=N/NC(=O)c1ccccc1)c1ccc(OCCN2CCOCC2)cc1	Mtb FBA inh 31.0 | Mtb FBA inh conf 90.9 | GDH-TPI counter-2 56.6
N#Cc1cc(-c2ccccc2)oc1/N=C/c1ccccc1O	Mtb FBA inh 58.6 | Mtb FBA inh conf 45.0 | GDH-TPI counter-2 28.7
CCOc1c2ccc(C(=O)NCc3ccc(C)cc3)cc2nn1CCOC	Mtb FBA inh 44.0 | Mtb FBA inh conf 142.2 | GDH-TPI counter-2 117.5
COC(=O)C1CCN(S(=O)(=O)c2c[nH]c(=O)[nH]c2=O)CC1	none (no result: PfHsp40 rescue, PrP UTR inh, BJeLR viability)
O=C(CC1Sc2ccccc2NC1=O)OCc1cc(=O)oc2cc(O)ccc12 (stereo not given)	Mtb FBA inh 34.7 | Mtb FBA inh conf 91.5 | GDH-TPI counter-2 80.2
COc1cccc(/C=N/n2c(-c3cc(C)[nH]n3)n[nH]c2=S)c1O	none
CCOc1ccc2oc(C(=O)N3CC(C)OC(C)C3)c(C)c2c1 (stereo not given)	none
COC(=O)c1ccc2nc(-c3ccc(OC)c(OC)c3)c(Cc3ccccc3OC)n2c1	none (no result: PfHsp40 rescue, PrP UTR inh, BJeLR viability, GDH-TPI counter-1)
Cc1cc(C)c2nc(NNC(=O)c3ccc(S(=O)(=O)N4CCCCC4)cc3)sc2c1	none
CCc1cc2c3c(c(=O)oc2cc1OC)CCCC3	Mtb FBA inh 66.7 | Mtb FBA inh conf 76.8 | GDH-TPI counter-2 52.9
Cc1ccc(/C=N/OC(=O)c2nn(C)cc2Cl)cc1	none
CCC(Oc1ccc2c(c1)C(=O)CC(C)(C)O2)C(=O)NCCN1CCCCCC1 (stereo not given)	Mtb FBA inh 59.3 | Mtb FBA inh conf inactive | GDH-TPI counter-2 inactive
C[C@@H]1COc2cc(N3CC[C@H](O)C3)ccc2S(=O)(=O)N1	none (no result: Mtb FBA inh, PfHsp40 rescue, PrP UTR inh, BJeLR viability, GDH-TPI counter-1)
O=S(=O)(CC1NCCc2ccccc21)NCc1ccccc1 (stereo not given)	none (no result: Mtb FBA inh, PfHsp40 rescue, PrP UTR inh, BJeLR viability, GDH-TPI counter-1)
